Laboratory results taken from PubChem BioAssay AID1159580 (chemical genetic matrix, 2015).
“And” between values parts separate entries of the source, which are not always exact repeats. Equal values may be shown once. Hit rate of the full screen: of about 5,500 compounds, about 2,000 (36%) were called active. Not shown: some 18% with an inconclusive outcome. No stated cut-off is given here; in the data, active means normalized growth mostly below about 0.91 (no sharp cut-off); inconclusive means no clear call, values can overlap the other calls; inactive means mostly above about 0.92. The list shows a part of the results.

Assay: chemical genetic growth profiling, strain panel (AID 1159580);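 further: tested at 20 µM; growth read once vehicle control cultures reached saturation at 30 °C; 1 = growth at the plate median or of vehicle wells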
Conditions: S. cerevisiae deletion strains, growth OD

Measured: normalized growth

COc1ccc(-c2cc(=O)c3ccccc3o2)cc1
0.398 (active) and 0.992 (inactive): locus YHR030C, strain SLT2, stronger effect = lower value
inactive: locus YBR021W, strain FUR4, stronger effect = lower value 0.949 | locus YBR229C, strain ROT2, stronger effect = lower value 0.932 | locus YCR088W, strain abp1, stronger effect = lower value 0.926 | locus YDL005C, strain med2, stronger effect = lower value 0.919 | locus YDL185W, strain tfp1, stronger effect = lower value 0.907 | locus YDR001C, strain nth1, stronger effect = lower value 0.923 | locus YDR069C, strain doa4, stronger effect = lower value 0.926 | locus YDR159W, strain sac3, stronger effect = lower value 0.998 | locus YDR334W, strain swr1, stronger effect = lower value 0.943 | locus YER110C, stronger effect = lower value 0.927 | locus YFR010W, strain ubp6, stronger effect = lower value 0.911 | locus YGL078C, strain dbp3, stronger effect = lower value 0.933 | locus YGL227W, strain vid30, stronger effect = lower value 0.92 | locus YGR252W, strain gcn5, stronger effect = lower value 0.824 | locus YHR079C, strain IRE1, stronger effect = lower value 1 | locus YHR094C, strain hxt1, stronger effect = lower value 0.939 | locus YIL125W, strain kgd1, stronger effect = lower value 0.949 | locus YJL115W, strain asf1, stronger effect = lower value 0.915 | locus YJL129C, strain trk1, stronger effect = lower value 0.916 | locus YJL134W, strain LCB3, stronger effect = lower value 0.928 | locus YJL154C, strain vps35, stronger effect = lower value 0.938
active: locus YAL013W, strain DEP1, stronger effect = lower value 0.682 | locus YAL021C, strain ccr4, stronger effect = lower value 0.888 | locus YAL026C, strain drs2, stronger effect = lower value 0.828 | locus YAL030W, strain snc1, stronger effect = lower value 0.905 | locus YBL061C, strain skt5, stronger effect = lower value 0.869 | locus YBR009C, strain hhf1, stronger effect = lower value 0.725 | locus YBR023C, strain chs3, stronger effect = lower value 0.811 | locus YBR171W, strain sec66, stronger effect = lower value 0.869 | locus YBR231C, strain swc5, stronger effect = lower value 0.857 | locus YBR279W, strain paf1, stronger effect = lower value 0.881 | locus YCL011C, strain gbp2, stronger effect = lower value 0.809 | locus YCL016C, strain dcc1, stronger effect = lower value 0.781 | locus YCL029C, strain bik1, stronger effect = lower value 0.753 | locus YCL061C, strain MRC1, stronger effect = lower value 0.833 | locus YCL069W, strain vba3, stronger effect = lower value 0.863 | locus YDL035C, strain GPR1, stronger effect = lower value 0.656 | locus YDL040C, strain nat1, stronger effect = lower value 0.923 | locus YDL074C, strain BRE1, stronger effect = lower value 0.452 | locus YDL101C, strain DUN1, stronger effect = lower value 0.655 | locus YDL192W, strain arf1, stronger effect = lower value 0.685 | locus YDR101C, strain arx1, stronger effect = lower value 0.884 | locus YDR137W, strain rgp1, stronger effect = lower value 0.53 | locus YDR162C, strain NBP2, stronger effect = lower value 0.274 | locus YDR195W, strain ref2 1.3 [resistant] | locus YDR297W, strain sur2, stronger effect = lower value 0.899 | locus YDR318W, strain mcm21, stronger effect = lower value 0.792 | locus YDR335W, strain msn5, stronger effect = lower value 0.902 | locus YDR388W, stronger effect = lower value 0.807 | locus YDR392W, strain spt3, stronger effect = lower value 0.406 | locus YDR502C, strain sam2, stronger effect = lower value 0.757 | locus YEL003W, strain gim4, stronger effect = lower value 0.79 | locus YEL037C, strain rad23, stronger effect = lower value 0.904 | locus YEL061C, strain CIN8 (second series), stronger effect = lower value 0.904 | locus YEL061C, strain CIN8, stronger effect = lower value 0.672 | locus YER015W, strain faa2, stronger effect = lower value 0.904 | locus YER016W, strain bim1, stronger effect = lower value 0.918 | locus YER111C, strain swi4, stronger effect = lower value 0.881 | locus YER155C, strain BEM2 (second series), stronger effect = lower value 0.283 | locus YER155C, strain BEM2, stronger effect = lower value 0.734 | locus YER167W, strain BCK2, stronger effect = lower value 0.739 | locus YGL086W, strain mad1, stronger effect = lower value 0.762 | locus YGL167C, strain pmr1, stronger effect = lower value 0.894 | locus YGL173C, strain kem1, stronger effect = lower value 0.798 | locus YGL240W, strain doc1, stronger effect = lower value 0.756 | locus YGL248W, strain PDE1, stronger effect = lower value 0.636 | locus YGL253W, strain hxk2, stronger effect = lower value 0.681 | locus YGR135W, strain pre9, stronger effect = lower value 0.747 | locus YHR013C, strain ard1, stronger effect = lower value 0.771 | locus YHR027C, strain rpn1, stronger effect = lower value 0.916 | locus YHR079C, strain IRE1 (second series), stronger effect = lower value 0.887 | locus YHR129C, strain ARP1, stronger effect = lower value 0.661 | locus YHR142W, strain chs7, stronger effect = lower value 0.584 | locus YHR200W, strain rpn10, stronger effect = lower value 0.868 | locus YIL066C, strain RNR3, stronger effect = lower value 0.55 | locus YIL073C, strain SPO22, stronger effect = lower value 0.66 | locus YIR030C, strain dcg1, stronger effect = lower value 0.804 | locus YJL092W, strain hpr5, stronger effect = lower value 0.884 | locus YJL095W, strain BCK1 (second series), stronger effect = lower value 0.707 | locus YJL164C, strain tpk1, stronger effect = lower value 0.754 | locus YJL166W, strain qcr8, stronger effect = lower value 0.771 | locus YJL168C, strain set2, stronger effect = lower value 0.922 | locus YJL187C, strain SWE1 (second series), stronger effect = lower value 0.668 | locus YJL187C, strain SWE1, stronger effect = lower value 0.9 | locus YJR043C, strain POL32, stronger effect = lower value 0.724
0.277 (active) and 0.975 (inactive): locus YJL095W, strain BCK1, stronger effect = lower value
